Results reported in PubChem BioAssay AID1159580 (chemical genetic matrix, 2015).
Where “and” joins values, the source holds several entries; their conditions need not be identical. Identical values can stand only once. The whole screen tested about 5,500 compounds, of which about 2,000 (36%) were called active. Inconclusive results (about 18%) are left out. Rule as the data show it: active = normalized growth mostly below about 0.91 (no sharp cut-off); inconclusive = no clear call, values can overlap the other calls; inactive = mostly above about 0.92. Some of the results follow.

Experiment: chemical genetic growth profiling, strain panel (AID 1159580);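 also: tested at 20 µM; growth read once vehicle control cultures reached saturation at 30 °C; 1 = growth at the plate median or of vehicle wells; lower values mean less growth of the strain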
Settings: S. cerevisiae deletion strains, growth OD

Measured: normalized growth

Clc1ccc(COC(Cn2ccnc2)c2ccc(Cl)cc2Cl)c(Cl)c1 (configuration not stated)
active: locus YAL013W, strain DEP1, active compounds read low 0.0568 | locus YAL021C, strain ccr4, active compounds read low 0.0668 | locus YAL026C, strain drs2, active compounds read low 0.0674 | locus YAL030W, strain snc1, active compounds read low 0.0581 | locus YBL061C, strain skt5, active compounds read low 0.0608 | locus YBR009C, strain hhf1, active compounds read low 0.0655 | locus YBR021W, strain FUR4, active compounds read low 0.0874 | locus YBR023C, strain chs3, active compounds read low 0.0682 | locus YBR171W, strain sec66, active compounds read low 0.0803 | locus YBR229C, strain ROT2, active compounds read low 0.0268 | locus YBR231C, strain swc5, active compounds read low 0.0764 | locus YBR279W, strain paf1, active compounds read low 0.0803 | locus YCL011C, strain gbp2, active compounds read low 0.0572 | locus YCL016C, strain dcc1, active compounds read low 0.0647 | locus YCL029C, strain bik1, active compounds read low 0.0612 | locus YCL061C, strain MRC1, active compounds read low 0.065 | locus YCL069W, strain vba3, active compounds read low 0.0638 | locus YCR088W, strain abp1, active compounds read low 0.0654 | locus YDL005C, strain med2, active compounds read low 0.0803 | locus YDL035C, strain GPR1, active compounds read low 0.0505 | locus YDL040C, strain nat1, active compounds read low 0.0613 | locus YDL074C, strain BRE1, active compounds read low 0.0763 | locus YDL101C, strain DUN1, active compounds read low 0.0503 | locus YDL134C, strain PPH21, active compounds read low 0.0516 | locus YDL185W, strain tfp1, active compounds read low 0.0554 | locus YDL192W, strain arf1, active compounds read low 0.0597 | locus YDR001C, strain nth1, active compounds read low 0.0613 | locus YDR069C, strain doa4, active compounds read low 0.065 | locus YDR101C, strain arx1, active compounds read low 0.0587 | locus YDR137W, strain rgp1, active compounds read low 0.111 | locus YDR150W, strain NUM1, active compounds read low 0.0575 | locus YDR159W, strain sac3, active compounds read low 0.0885 | locus YDR162C, strain NBP2, active compounds read low 0.0451 | locus YDR195W, strain ref2 0.126 | locus YDR297W, strain sur2, active compounds read low 0.0574 | locus YDR318W, strain mcm21, active compounds read low 0.0643 | locus YDR334W, strain swr1, active compounds read low 0.0662 | locus YDR335W, strain msn5, active compounds read low 0.0617 | locus YDR388W, active compounds read low 0.056 | locus YDR392W, strain spt3, active compounds read low 0.101 | locus YDR502C, strain sam2, active compounds read low 0.0624 | locus YEL003W, strain gim4, active compounds read low 0.0564 | locus YEL037C, strain rad23, active compounds read low 0.0601 | locus YEL061C, strain CIN8 (second series), active compounds read low 0.0638 | locus YEL061C, strain CIN8, active compounds read low 0.0482 | locus YER015W, strain faa2, active compounds read low 0.0604 | locus YER016W, strain bim1, active compounds read low 0.0607 | locus YER110C, active compounds read low 0.0744 | locus YER111C, strain swi4, active compounds read low 0.0809 | locus YER155C, strain BEM2 (second series), active compounds read low 0.0947 | locus YER155C, strain BEM2, active compounds read low 0.0667 | locus YER167W, strain BCK2, active compounds read low 0.0577 | locus YFR010W, strain ubp6, active compounds read low 0.0709 | locus YGL078C, strain dbp3, active compounds read low 0.0696 | locus YGL086W, strain mad1, active compounds read low 0.0583 | locus YGL167C, strain pmr1, active compounds read low 0.0799 | locus YGL173C, strain kem1, active compounds read low 0.072 | locus YGL227W, strain vid30, active compounds read low 0.067 | locus YGL240W, strain doc1, active compounds read low 0.0883 | locus YGL248W, strain PDE1, active compounds read low 0.0461 | locus YGL253W, strain hxk2, active compounds read low 0.0558 | locus YGR078C, strain PAC10, active compounds read low 0.0558 | locus YGR135W, strain pre9, active compounds read low 0.0676 | locus YGR229C, strain SMI1, active compounds read low 0.0622 | locus YGR252W, strain gcn5, active compounds read low 0.155 | locus YHR013C, strain ard1, active compounds read low 0.106 | locus YHR027C, strain rpn1, active compounds read low 0.0625 | locus YHR030C, strain SLT2, active compounds read low 0.0509 and 0.102 | locus YHR079C, strain IRE1 (second series), active compounds read low 0.0623 | locus YHR079C, strain IRE1, active compounds read low 0.124 | locus YHR094C, strain hxt1, active compounds read low 0.0654 | locus YHR129C, strain ARP1, active compounds read low 0.0576 | locus YHR142W, strain chs7, active compounds read low 0.0767 | locus YHR200W, strain rpn10, active compounds read low 0.0606 | locus YIL066C, strain RNR3, active compounds read low 0.0442 | locus YIL073C, strain SPO22, active compounds read low 0.115 | locus YIL125W, strain kgd1, active compounds read low 0.0693 | locus YIR030C, strain dcg1, active compounds read low 0.0593 | locus YJL092W, strain hpr5, active compounds read low 0.061 | locus YJL095W, strain BCK1 (second series), active compounds read low 0.059 | locus YJL095W, strain BCK1, active compounds read low 0.0515 and 0.106 | locus YJL115W, strain asf1, active compounds read low 0.0748 | locus YJL129C, strain trk1, active compounds read low 0.0933 | locus YJL134W, strain LCB3, active compounds read low 0.0457 | locus YJL154C, strain vps35, active compounds read low 0.062 | locus YJL164C, strain tpk1, active compounds read low 0.0667 | locus YJL166W, strain qcr8, active compounds read low 0.0609 | locus YJL168C, strain set2, active compounds read low 0.0574 | locus YJL187C, strain SWE1 (second series), active compounds read low 0.0406 | locus YJL187C, strain SWE1, active compounds read low 0.0602 | locus YJR043C, strain POL32, active compounds read low 0.0602 | locus YJR066W, strain TOR1, active compounds read low 0.0025
